{
  "source": "PubChem BioAssay (EPA / NIEHS)",
  "note": "The source made the active and inactive calls. Rule for the calls: active = hit-call score of the fitted dose curve at least 0.9, where 1 is the maximum; inactive = score below 0.9.",
  "data": [
    {"experiment": "ATG_M_61_CIS: Attagene CIS-FACTORIAL HepG2 Assay for M61 Transcription Factor (Internal Marker) (AID 2282937)", "conditions": "HepG2 Attagene CIS-FACTORIAL M61 internal marker reporter; actives raise or lower the signal", "protocol": "ATG_CIS is a cell-based, multiplexed-readout assay that uses HepG2, a human liver cell line, with measurements taken at 24 hours after chemical dosing in a 24-well plate.ATG_M_61_CIS is one of 52 assay component(s) measured or calculated from the ATG_CIS assay. It is designed to make measurements of mRNA induction, a form of inducible reporter, as detected with fluorescence intensity signals by Reverse transcription polymerase chain reaction (RT-PCR) and Capillary electrophoresis technology.Data from the assay component ATG_M_61_CIS was analyzed into 1 assay endpoint. This assay endpoint, ATG_M_61_CIS, was analyzed with bidirectional fitting relative to DMSO as the negative control and baseline of activity. Using a type of inducible reporter, measures of mRNA for gain or loss-of-signal activity can be used to understand the background control at the transcription factor-level as they relate to the gene . Furthermore, this assay endpoint can be referred to as a secondary readout, because this assay has produced multiple assay endpoints where this one serves a background control function. To generalize the intended target to other relatable targets, this assay endpoint is annotated to the background measurement intended target family, where the subfamily is internal marker.\nHuman liver HepG2 cells are transiently transfected with multiple reporter transcription units (MRTUs) in 6-well plates using FuGene 6 reagent (Roche; 3 ml FuGene/1 mg DNA). The MRTU constructs are regulated by a cis-regulating element (promoter). […] A major difference between the CIS and TRANS system is that in CIS activities of endogenous TFs are measured, whereas the TRANS assay evaluates changes in activities of exogenous, chimeric NR-Gal4 proteins. […] At the end of 24 hour incubation, total RNA was isolated using TriZol reagent (Invitrogen). The isolated RNA is then reverse-transcribed using oligo(dT) primer and Mo-MLV reverse transcriptase (Invitrogen) with DNAse I (Ambion) treatment for 30 min. The one-tenth of the produced cDNA was amplified by PCR using Taq DNA polymerase (Invitrogen) and two reporter sequence-specific primers. The PCR products were fluorescently labeled by primer extension with 6-arboxyfluorescein (6-FAM) 5'-labeled reporter sequence-specific primer (2 min at 95 C, 20 s at 68 C and 10 min at 72 C) and these products were digested with 5U of HpaI (New England Biolabs) for 2h at 37 C. The fragments were purified using Qiaquick PCR columns (Qiagen), analyzed on an ABI 3130xL genetic analyzer (Applied Biosystems) with peak positions identified by using a set of X-rhodamine (ROX)-labeled MapMarker1000 molecular weight standards (BioVentures). The raw capillary electrophoresis data was processed using Attagraph software (Attagene).", "values": [
      {"compound": "C=C(C)C1CC=C(C)CC1", "note": "(stereo not given)", "outcome": "inactive"},
      {"compound": "CC(=O)OC1CCCCC1C(C)(C)C", "note": "(stereo not given)", "outcome": "inactive"},
      {"compound": "C/C=C/C=C/CCCCCCCO", "outcome": "inactive"},
      {"compound": "CCCCCCCCCCCC(=O)N(C)CC(=O)O", "outcome": "inactive"},
      {"compound": "CC1(C)CC(O)CC(C)(C)N1[O]", "outcome": "inactive"},
      {"compound": "CC(CCC(=O)O)(c1ccc(O)cc1)c1ccc(O)cc1", "outcome": "inactive"},
      {"compound": "CCCC/C=C/C=C\\C=O", "outcome": "inactive"},
      {"compound": "CCOC(=O)[C@H](O)[C@@H](O)C(=O)OCC", "outcome": "inactive"},
      {"compound": "CC/C=C\\CCOC(=O)c1ccccc1O", "outcome": "inactive"},
      {"compound": "c1ccc2cnccc2c1", "outcome": "inactive"},
      {"compound": "COC(=O)CC(C)CCC=C(C)C", "note": "(stereo not given)", "outcome": "inactive"},
      {"compound": "CC(CC=O)CC(C)(C)C", "note": "(stereo not given)", "outcome": "inactive"},
      {"compound": "COc1nccnc1CC(C)C", "outcome": "inactive"},
      {"compound": "CC(C)c1cccc(C(C)C)c1N", "outcome": "inactive"},
      {"compound": "CCOC(=O)c1ccccc1C", "outcome": "inactive"},
      {"compound": "CCOC(=O)C1=NN(c2ccc(Cl)cc2Cl)C(C)(C(=O)OCC)C1", "note": "(stereo not given)", "outcome": "inactive"},
      {"compound": "CN(C)Cc1cc(CN(C)C)c(O)c(CN(C)C)c1", "outcome": "inactive"},
      {"compound": "Cc1ccccc1CCO", "outcome": "inactive"},
      {"compound": "O=c1c(O)c(-c2ccc(O)cc2O)oc2cc(O)cc(O)c12", "outcome": "inactive"},
      {"compound": "CCOC(=O)/C=C\\C(=O)OCC", "outcome": "inactive"},
      {"compound": "COC(OC)(C(=O)c1ccccc1)c1ccccc1", "outcome": "inactive"},
      {"compound": "CC(=O)CCC1=C(C)CCCC1(C)C", "outcome": "inactive"},
      {"compound": "Cc1cccc(C(C)(C)C)c1O", "outcome": "inactive"},
      {"compound": "CC(C)c1ccc2ncccc2c1", "outcome": "inactive"},
      {"compound": "CCCCCCC=O", "outcome": "inactive"},
      {"compound": "CCN1CCCC1=O", "outcome": "inactive"},
      {"compound": "Cc1noc(NS(=O)(=O)c2ccc(N)cc2)c1C", "outcome": "inactive"},
      {"compound": "CCCCOCC(C)O", "note": "(stereo not given)", "outcome": "inactive"},
      {"compound": "Fc1ccc(Br)cc1", "outcome": "inactive"},
      {"compound": "CCCCOC(=O)CCC(C)=O", "outcome": "inactive"},
      {"compound": "CC(=O)OC/C=C(/C)CCC=C(C)C", "outcome": "inactive"},
      {"compound": "C=C(C)C1CC=C(C)C(OC(C)=O)C1", "note": "(stereo not given)", "outcome": "inactive"},
      {"compound": "CCCCCCCCCC(C)=O", "outcome": "inactive"},
      {"compound": "CCCCCCCCCCCCCC(=O)OC(C)C", "outcome": "inactive"},
      {"compound": "CCCCCCCC(=O)OCC(COC(=O)CCCCCCC)OC(=O)CCCCCCC", "outcome": "inactive"},
      {"compound": "CC1=CCC2CC1C2(C)C", "note": "(stereo not given)", "outcome": "inactive"},
      {"compound": "C=CC(=O)O[C@H]1C[C@@H]2CC[C@@]1(C)C2(C)C", "outcome": "inactive"},
      {"compound": "CC(C)(C)C1CCC(=O)CC1", "outcome": "inactive"},
      {"compound": "CCCCCOC(=O)CCCCC", "outcome": "inactive"},
      {"compound": "CC(CC(C)C)=NO", "outcome": "inactive"}
    ]}
  ]
}
